KAT2A inh – GCN5L2 (KAT2A) acetyltransferase inhibition; GCN5L2 HAT assay, ThioGlo1 CoA-SH fluorescence; Potency, µM (top dose mostly 58.9 µM), inactives show top-dose activity change, negative = inhibition, hits mostly inhibitors; 390,000 tested, 0.21% active; Q92830
Target sequence (Q92830 whole entry, looked up): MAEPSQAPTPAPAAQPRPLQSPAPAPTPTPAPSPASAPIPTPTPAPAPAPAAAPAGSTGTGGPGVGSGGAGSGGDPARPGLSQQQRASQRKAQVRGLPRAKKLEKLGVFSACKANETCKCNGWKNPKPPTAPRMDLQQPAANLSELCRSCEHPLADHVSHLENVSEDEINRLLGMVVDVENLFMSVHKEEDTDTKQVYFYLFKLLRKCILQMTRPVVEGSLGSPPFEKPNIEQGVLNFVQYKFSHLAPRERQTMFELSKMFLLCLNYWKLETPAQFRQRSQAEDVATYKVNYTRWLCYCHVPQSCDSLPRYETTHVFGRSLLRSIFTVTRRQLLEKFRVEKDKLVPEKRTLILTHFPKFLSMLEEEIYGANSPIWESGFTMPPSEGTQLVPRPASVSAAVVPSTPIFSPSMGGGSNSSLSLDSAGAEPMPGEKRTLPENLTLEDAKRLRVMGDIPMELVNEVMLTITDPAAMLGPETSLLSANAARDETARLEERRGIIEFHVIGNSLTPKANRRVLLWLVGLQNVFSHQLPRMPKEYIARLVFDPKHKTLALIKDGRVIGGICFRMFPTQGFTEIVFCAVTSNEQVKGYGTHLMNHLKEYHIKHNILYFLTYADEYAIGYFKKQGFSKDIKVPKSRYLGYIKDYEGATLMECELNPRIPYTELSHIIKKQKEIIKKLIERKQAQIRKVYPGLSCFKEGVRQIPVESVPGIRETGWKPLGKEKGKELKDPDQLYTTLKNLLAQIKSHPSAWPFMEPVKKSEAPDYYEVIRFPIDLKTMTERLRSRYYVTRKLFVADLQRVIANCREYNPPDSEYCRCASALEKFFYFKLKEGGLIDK
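Compounds, pin-transferred from DMSO stocks, meet 20nM GCN5L2 for 15 min before the reaction begins with H3(1-25) peptide (75uM) and acetyl-CoA (70uM). Thiol-reactive ThioGlo1 reports CoA release over 20 min at room temperature.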
VDR inh – vitamin D3 receptor (human) inhibition; VDR-SRC2-3 peptide fluorescence polarization, 2 h; P11473; 400,000 tested, 0.93% active; AID 504847; Potency, µM, for inactives: max response, negative = inhibition, most hits filed as inhibitors
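Inhibition of the VDR/SRC2-3 peptide interaction is quantified by fluorescence polarization. Compounds (23 nl, pintool) incubate with the reagents for 2 hours at ambient room temperature.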
DT40 TDP1 no CPT – qHTS for Inhibitors of human tyrosyl-DNA phosphodiesterase 1 (TDP1): qHTS in cells in absence of CPT; 420,000 tested, 15% active; DT40 Tdp1-/- hTDP1 cells, no CPT, ATP luminescence, 48 h; AID 686978, 2013; Potency, µM (titrated, usually from 46.2 µM), for inactives: at the highest dose activity change, negative = growth inhibition, actives largely listed as inhibitors; further: nearly all actives have a fitted effect of over 55% in size
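Cells were dispensed at 400 per well, compounds added by pin tool, plates incubated ≥48 hr at 37 °C, then CellTiter-Glo added for 30 min at room temperature before luminescence reading. Line: DT40 Tdp1-/- complemented with hTDP1; camptothecin omitted.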
TDP1 inh – TDP1 (human) enzyme inhibition; recombinant TDP1, AlphaScreen DNA substrate cleavage; Potency, µM (titrated, usually from 130 µM), for inactives: at the highest dose activity change, negative = inhibition, usual class: inhibitors; 350,000 tested, 0.28% active; AID 485290; further: nearly all actives have a fitted effect of over 40% in size
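Here, a 5' biotin and 3' phosphotyrosine-FITC DNA oligonucleotide reports Tdp1 activity: intact substrate bridges AlphaScreen beads, while cleavage leaves a 3' phosphate and drops signal. All incubations at room temperature.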
DT40 TDP1 CPT – DT40-hTDP1 cell growth loss with CPT | chicken DT40 Tdp1-/-;hTDP1 cells + 20 nM CPT, ATP luminescence, 48 h | Potency, µM (series often up to 46.2 µM), without a hit: at the highest dose activity change, negative = growth inhibition, actives largely listed as inhibitors | 420,000 tested, 12% active; further: nearly all actives have a fitted effect of over 55% in size
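Chicken DT40 Tdp1-/- cells stably complemented with human TDP1 were seeded at 400 cells/well in medium containing 20 nM camptothecin, exposed to pin-transferred compounds, and grown at 37 °C for at least 48 hr. Viability was read as ATP luminescence.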
PLK1 PBD inh – blocks phosphopeptide binding to human PLK1 polo-box domain; P53350; Plk1 PBD binding of FITC phosphopeptide, fluorescence polarization; Potency, µM, without a hit: max response, negative = inhibition, most hits filed as inhibitors; 360,000 tested, 2.8% active; AID 720504; further: series mostly up to about 57 µM; nearly all actives have a fitted effect of over 65% in size
Starred values were filed as active, the others as inactive; ? = inconclusive; . = no result given; ! = not active in a repeat; [ ] = remark or other dose. A selection: hits, their analogues and other compounds. The true share with any hit is near 18%. The call rests on the fitted dose curve; in most records, active means well fitted curve in the direction sought with a large enough effect; inconclusive means small, poorly fitted or top-dose-only effect, or another doubt; inactive means no such curve, though single readings can be large; an effect the other way counts as inactive or inconclusive. On the % scale 0 is the no-effect control and ±100 the full control effect; potency means the concentration at half of the fitted maximal effect.

SMILES	KAT2A inh	VDR inh	DT40 TDP1 no CPT	TDP1 inh	DT40 TDP1 CPT	PLK1 PBD inh
COCCCNCCCCOc1ccc(OCc2ccccc2)cc1	21.9%	-13.7%	23.1µM*	-7.1%	?	-14.5%
O=C(CCn1cccn1)N1CCCC(N2CCN(c3cccc(Cl)c3)CC2)C1 (centres undefined)	-1.4%	-1.6%	-17.7%	4.3%	1.2%	3.8%
COc1c(N2CCN(C(=S)Nc3ccc(F)cc3)C(C)C2)c(F)cc2c(=O)c(C(=O)O)cn(C3CC3)c12 (centres undefined)	-3.7%	9.5%	-23.1%	0.0%	-2.6%	-12.7%
Cc1ccc(F)cc1C(=O)N1CCCCC1c1cc(C(=O)Nc2ccccc2)no1 (centres undefined)	.	.	?	.	?	2.4%
O=C(N/N=C/c1ccc(Br)s1)c1ccco1	-17.0%	-9.1%	?	4.1%	?	-2.1%
O=C(O)c1cnc(-c2ccccc2)nc1Sc1ccccc1	-2.8%	4.4%	-11.3%	-1.0%	-0.6%	?
Cc1nc(/N=C(\N)NC(=O)c2ccccc2)nc2ccccc12	-7.4%	-11.9%	?	3.2%	29.1µM*	-7.1%
c1ccc2sc(SSc3nc4ccccc4s3)nc2c1	?	-19.8%	-11.6%	15.5%	11.9%	.
Cn1cc(C(=O)C(=O)NC2CC2)c2ccccc21	.	-5.8%	-13.9%	.	-5.7%	26.7µM*
CCc1c(C)sc(NC(=O)c2cc(C)no2)c1C#N	-17.7%	-22.7%	-10.4%	5.2%	-13.6%	29.9µM*
C/C(=N\NC(=O)c1ccco1)c1cc2ccccc2o1	-2.0%	6.6%	?	5.5%	7.8%	-3.6%
COc1cccc(/C=C2\Oc3cc(OCC(=O)N4Cc5ccccc5C[C@H]4C(=O)O)ccc3C2=O)c1	-28.8%	?	?	.	-29.3%	?
COc1ccccc1NC(=O)c1nc(SCc2ccccc2F)ncc1Cl	.	.	-7.3%	.	?	.
COc1ccc(N2CCN(C(=S)Nc3ccccc3)CC2)cc1	-5.6%	21.8%	-16.3%	.	-14.6%	8.4%
O=C(c1cc(-c2ccc(O)cc2)on1)N1CCN(c2ccccc2)CC1	-22.8%	0.4%	?	6.4%	18.4µM*!	33.6µM*
COc1cc2[nH]c(=S)n(C3CCN(Cc4ccccc4)CC3)c(=O)c2cc1OC	-0.3%	18.4%	18.4µM*	4.9%	?	-1.7%
CC(C)(C)OC(=O)N1CCC(c2c(C(=O)N3CCN(c4ccccc4F)CC3)cnn2-c2ccccc2Cl)CC1	-9.7%	7.6%	16.4µM*	1.1%	18.4µM*	.
Cc1noc(/C=C/c2cccnc2)c1[N+](=O)[O-]	2.6%	?	13µM*	.	20.6µM*	-2.7%
CCN1CCN(c2ccc(S(=O)(=O)N3CCCCC3)cc2NC(=O)/C=C/c2cccc(OC)c2OC)CC1	-6.8%	-8.7%	16.4µM*	5.6%[56.1 µM]	?	-9.0%
CCc1nc2c(OCCOc3ccc(F)cc3)cccn2c1N(C=O)Cc1ccccc1	.	.	?	.	20.6µM*	-6.2%
CCOC(=O)c1ccc(NC(=O)c2c(NCc3sccc3C)sc3c2CCCCC3)cc1	-26.7%	?	20.6µM*	4.7%	11.6µM*	.
CCCN(CCC)c1nc(N)nc(-c2cc(Cl)ccc2OC)n1	-4.0%	-12.5%	?	3.2%	?	-3.5%
COc1ccc(NC(=O)/C(C#N)=C\c2ccc(-c3cccc(C(=O)O)c3C)o2)cc1	-6.7%	-5.4%	4.61µM*	.	?	-25.9%
Cc1cc(Cl)ccc1NC(=S)NCCc1ccc(Cl)cc1	-2.7%	30.9%	?	.	?	-1.5%
Cc1ccc(C)c(CN2CCc3nnc(CNC(=O)c4cc(C)oc4C)n3CC2)c1	.	.	-20.5%	.	?	.
SMILES	KAT2A inh	VDR inh	DT40 TDP1 no CPT	TDP1 inh	DT40 TDP1 CPT	PLK1 PBD inh
CCCSc1nc2c([nH]1)c(=O)n(C)c(=S)n2C	.	2.8%	-15.7%	.	5.0%	-1.2%
CC(OC(=O)CCCN=C1NS(=O)(=O)c2ccccc21)C(=O)Nc1ccc(F)c(F)c1F (centres undefined)	-1.4%	-7.4%	-10.3%	-3.6%	-19.2%	-0.5%
c1ccc(CN2CCC(Nc3nc(-c4cccs4)nc4ccccc34)CC2)cc1	-10.9%	9.9%	18.4µM*	10.7%	8.2µM*	-1.4%
COc1ccc(S(=O)(=O)N2CCN(C(=O)C3COc4ccccc4O3)CC2)cc1 (centres undefined)	?	3.6%	?	3.55µM*	?	10.6µM*
O=C(CSC1=NS(=O)(=O)c2cc(Cl)ccc2N1)Nc1cccc(F)c1	-3.3%	-17.3%	-2.6%	-0.5%	-7.9%	-13.6%
COc1ccc(NC(=S)N2CCN(C(c3ccccc3)c3ccccc3)CC2)c(OC)c1	-2.4%	1.0%	18.4µM*	5.1%	14.6µM*	-8.3%
Nc1nc2ccc(Cl)cc2cc1C(=O)NCc1ccc(Oc2ccccc2)cc1	.	.	1.3µM*	.	0.651µM*	-6.2%
CCCCOc1cccc2c(=O)n(CC(=O)Nc3ccc4c(c3)OCCO4)ccc12	.	.	-26.5%	.	-4.2%	-14.8%
CCCCn1c(N)c(N(CCC(C)C)C(=O)C2CC(=O)N(c3ccc4c(c3)OCCO4)C2)c(=O)[nH]c1=O (centres undefined)	-0.7%	18.8%	-9.0%	3.1%	0.5%	11.9µM*
Cc1cccc2c(N=NC(=O)c3ccc(NS(=O)(=O)c4cccs4)cc3)c(O)[nH]c12	-14.3%	9.2%	?	50.1µM*	?	?
Cn1c(=O)n(CC(=O)O)c(=O)c2c1nc1n2CCCN1c1ccc(Cl)cc1	-1.9%	8.1%	1.5%	0.6%	-9.6%	.
O=C(C1CCCN(S(=O)(=O)c2ccc(Cl)cc2)C1)N(Cc1cccs1)C1CC1 (centres undefined)	-8.6%	-16.2%	18.4µM*	5.6%	?	?
COc1ccc(C(=O)OCC2CC(c3ccccc3)=NO2)cc1OC (centres undefined)	-15.4%	?	?	5.1%	23.1µM*	10.6µM*
CCOc1ccc(-c2cc(NC(=O)Nc3ccc(Cl)cc3)c(C(=O)OC)s2)cc1	-8.6%	12.5%	20.6µM*	0.0%	?	.
CCOC(=O)CC1C(=O)NCCN1S(=O)(=O)c1cccc(C(F)(F)F)c1 (centres undefined)	-21.9%	3.5%	8.8%	2.1%	5.7%	-1.3%
Nc1ccc(-c2nc3ccc(-c4nc5ccccc5o4)cc3[nH]2)cc1	14.1%	29.9%	8.2µM*	-2.9%	14.6µM*	-2.0%
Cc1ccc2cc(C)c(N3CCN(c4ccccn4)CC3)nc2c1	-15.4%	-12.0%	?	-11.6%	18.4µM*	-7.5%
COc1ccccc1-c1nnc(C2CCN(S(=O)(=O)c3ccc(CC(C)C)cc3)CC2)o1	-3.6%	2.4%	?	6.4%	?	.
CCN(CC)S(=O)(=O)c1ccc2[nH]c(=O)cc(C(=O)Nc3ccc(C)c(S(=O)(=O)N(CC)CC)c3)c2c1	-11.1%	-1.2%	23.1µM*	0.0%	?	-11.2%
Cc1ccc(C(=O)n2c3ccccc3c3ccccc32)cc1	-6.4%	16.7%	6.51µM*	2.0%	5.8µM*	-2.5%

High-throughput results from PubChem.
